ULK1 primary: human ULK1 kinase inhibition, primary screen. 1.9% of 30,000 active. inhibition, % at 5.96 µM. AID 1259251. AlphaScreen Atg13 phosphorylation by ULK1, luminescence; in the data active means inhibition above about 43%
ASK1 inh: inhibitors of human ASK1 kinase | Q99683 | AlphaScreen MKK6 phosphorylation by ASK1, luminescence | inhibition, % at 7.44 µM | 0.99% of 22,000 active; in the data active means inhibition above about 35%
AlphaScreen intf: AlphaScreen optical interference dose response, ASK1 counter-screen. AID 1159604. IC50, µM. AlphaScreen TruHits beads, signal interference counterscreen. shares compounds with ASK1 inh. 20% of 220 active;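 active means IC50 of 10 µM or lower in the counterscreen; inactive means IC50 above 10 µM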;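 further: loss of AlphaScreen light from TruHits beads alone with no ASK1 enzyme present; potency of signal reduction so a low IC50 flags an assay artifact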
Hits are given with their value; – = inactive; · = no result given; ! = repeats disagree. This is a sample that favours compounds with a hit; in the whole collection about 2.4% have one here.

SMILES | ULK1 primary | ASK1 inh | AlphaScreen intf
Nc1cccc(-c2nccc(NCCOc3ccccc3)n2)c1 | – | – | ·
CN(C)c1cc(F)cc(-c2ccnc(Nc3ccc(-n4cnc(N5CCC(O)CC5)n4)cc3)n2)c1 | – | 39 | –
Cc1cccc(CNC(=O)Nc2ccc(-c3cn[nH]c3)cc2)c1 | – | – | ·
CCN(CC)c1nc(Nc2ccc(N3CCOCC3)cc2)nc(Nc2ccc(-n3ccnc3)cc2)n1 | – | 41 | 6
CN(C)CCNc1cc(-c2cccnc2)nc(-c2cccnc2)n1 | – | · | ·
Cc1noc(C)c1-c1nc(NCc2nc3ccccc3[nH]2)c2ncn(C(C)C)c2n1 | – | – | ·
c1ccc(Oc2ccc(Nc3nc(N4CCc5ccccc5C4)nc4c3ncn4-c3ccccc3)cc2)cc1 | – | 45.8 | –
OC1CCN(c2ccc(Nc3nccc(-c4cc(F)cc(N5CCN(C6CC6)CC5)c4)n3)cc2)CC1 | 54.7 | 40.6 | –
Cc1c[nH]c2ncnc(-c3ccc(NC(=O)Nc4ccccc4)cc3)c12 | – | 39 | –
COC(=O)c1ccc(/C=C/C(=O)c2ccc3c(c2)OCCO3)cc1 | 43 | · | ·
CC(C)NC(=O)Cn1c(CO)cnc1SCC(=O)N1CCc2ccccc21 | – | · | ·
O=C(NCCCN1CCCC1=O)c1ccnc(Nc2ccncc2)c1 | – | – | ·
COc1ccc(CCNc2ncnc3c2nc(NC2CCC(O)CC2)n3C(C)C)cc1 (centres undefined) | – | – | ·
FC(F)(F)c1ccc(Cn2cnc3c(Nc4ccc5c(c4)OCO5)nc(Nc4ccccc4)nc32)cc1 | – | 41 | –
FC(F)(F)c1ccc(Cn2cnc3c(Nc4ccccc4)nc(NC4CCN(Cc5ccccc5)CC4)nc32)cc1 | – | – | ·
COc1cc2nc(Nc3nccc4ccccc34)nc(Nc3ccc(N4CCOCC4)cc3)c2cc1OC | – | 36 | –
CC(C)N1CCN(c2c(Cl)cccc2NC(=O)c2ccc(Br)o2)CC1 | – | – | ·
CN(C)c1cccc(Nc2nc(Nc3ccc4c(c3)OCO4)c3ncn(Cc4ccc(C(F)(F)F)cc4)c3n2)c1 | – | 50 | –
COc1cc(Nc2cc(C)nc(NCCCN3CCCC3=O)n2)cc(OC)c1OC | – | – | ·
CC(C)n1cnc2c(NCc3cccc(C(F)(F)F)c3)nc(N3CCN(Cc4ccc5c(c4)OCO5)CC3)nc21 | – | 37 | –
CC(C)n1c(-c2csc3ccccc23)nc2c(Nc3ccc(N4CCOCC4)cc3)ncnc21 | – | – | ·
COc1ccc(CCNc2nc(Cl)nc3c2ncn3Cc2ccc(C(F)(F)F)cc2)cc1 | – | – | ·
CC(C)n1c(-c2ccc(C(=O)N3CCN(C)CC3)cc2)nc2c(NCCO)ncnc21 | – | – | ·
O=c1c2ccccc2nc2c3ccccc3c(N3CCCCCC3)nn12 | – | · | ·
O=C1/C(=C\c2cccs2)N2CCC1CC2 | – | · | ·
SMILES | ULK1 primary | ASK1 inh | AlphaScreen intf
O=C(N/N=C\C=C\c1ccc(Br)cc1)c1ccc2c(c1)OCO2 | – | · | ·
COc1cc2nc(Nc3ccncc3)nc(Nc3ccc(NC(C)=O)cc3)c2cc1OC | – | – | ·
FC(F)(F)c1ccc(Cn2cnc3c(NCc4cccc(C(F)(F)F)c4)nc(Nc4cnccn4)nc32)cc1 | – | – | ·
COc1cccc2cc(-c3csc(NC(=O)c4ccc(F)cc4)n3)oc12 | – | · | ·
O=C(NCc1cccnc1)c1cccc(NCc2ccc3c(c2)OCO3)n1 | – | – | ·
COc1cc2nc(Nc3cccc(N(C)C)c3)nc(Nc3ccc4c(c3)OCO4)c2cc1OC | – | 61.0 | 3.64
CCS(=O)(=O)c1ccc(-c2ccnc(Nc3ccc(-n4ccnn4)cc3)n2)cc1 | – | – | ·
NC(C(=O)N1CCC(NC(=O)Nc2ccncc2)CC1)c1ccc(Br)cc1 (centres undefined) | – | – | ·
Cc1nc(C)n(-c2ccc(Nc3ncc4ccc(-c5cn[nH]c5)cc4n3)cc2)n1 | – | – | ·
COc1cc2nc(Nc3ccccc3)nc(Nc3ccccc3)c2cc1OC | – | – | ·
Cn1cc(-c2ccc3cnc(Nc4ccc(-c5ccc(N6CCOCC6)nc5)cc4)nc3c2Cl)cn1 | 43 | 38 | –
FC(F)(F)c1ccc(Cn2cnc3c(NCc4ccccc4)nc(Nc4ccccc4)nc32)cc1 | – | 46 | –
CCCNc1nc(Nc2ccc(N3CCOCC3)cc2)nc2cc(OC)c(OC)cc12 | – | – | ·
CC(C)n1c(Nc2cccc(N(C)C)c2)nc2c(NC3CCN(Cc4ccccc4)CC3)ncnc21 | – | 38 | –
COc1cccc(OCc2nc(N(C)CCC(N)=O)c3cc(-c4cn[nH]c4)ccc3n2)c1 | – | – | ·
c1ccc2c(c1)OCC(c1nc(N3CCOCC3)c3cc(-c4cn[nH]c4)ccc3n1)O2 (centres undefined) | – | 37 | –
O=C(Cc1cn(-c2ccc(N3CCN(Cc4ccc5c(c4)OCO5)CC3)nn2)c2ccccc12)Nc1ccc(N2CCOCC2)cc1 | – | 39 | –
CCN(CC)c1nc(Nc2ccc(N3CCOCC3)cc2)nc(N2CCN(Cc3ccc4c(c3)OCO4)CC2)n1 | – | 42.7 | –
Cc1cc(NCc2cccc(C(F)(F)F)c2)nc(Nc2ccc(N3CCOCC3)cc2)n1 | – | 40! | 4.6
Cc1cc(NCc2cccc(C(F)(F)F)c2)nc(Nc2cccc(N(C)C)c2)n1 | – | 40 | –
O=C(Nc1ccc(-c2cn[nH]c2)cc1)c1ccc2ccccc2c1 | – | – | ·
CCN(CC)c1nc(Nc2ccc3c(c2)OCO3)nc(N2CCC(N3CCOCC3)CC2)n1 | – | 38.9 | –
CN(C)c1cccc(Nc2nccc(NCCOc3ccccc3)n2)c1 | – | 43 | –
Cc1cc(-c2cccc3cnc(Nc4ccc(-n5cnc(C)n5)cc4)nc23)ccn1 | – | – | ·
CC(C)N(CCNc1nc(Nc2cccnc2)nc2c1ncn2C(C)C)C(C)C | – | – | ·
SMILES | ULK1 primary | ASK1 inh | AlphaScreen intf
CCN1CCN(c2cc(F)cc(-c3ccnc(Nc4ccc(-n5cnc(-c6ccc(OC)nc6)n5)cc4)n3)c2)CC1 | – | – | ·
c1ccc(CNc2nc(N3CCN(Cc4ccc5c(c4)OCO5)CC3)nc3c2ncn3C2CCCCC2)cc1 | – | – | ·
COc1cccc(CNS(=O)(=O)c2ccc(-c3ccnc4[nH]ccc34)cc2)c1 | – | – | ·
Cc1nc(C)n(-c2ccc(Nc3nccc(-c4cc(-n5cncn5)cc(-n5cncn5)c4)n3)cc2)n1 | – | – | ·
CN(C)CCN(C)c1nc(C2COc3ccccc3O2)nc2ccc(-c3cn[nH]c3)cc12 (centres undefined) | – | – | ·
O=C(NC1CCN(Cc2ccccc2)CC1)c1ccnc(N2CCc3ccccc3C2)c1 | – | – | ·
Cc1ncn(-c2ccc(Nc3ncc4cccc(Nc5ccccc5)c4n3)cc2)n1 | – | – | ·

Screening results as filed in PubChem.
